Screening results deposited in PubChem by National Center for Advancing Translational Sciences (NCATS).
NPR1 antag: blocks ANP-stimulated signaling of human Npr1 receptor | P16066 | HEK293 hNpr1 GloSensor cGMP, ANP-stimulated luminescence | Potency, µM (series often up to 46.3 µM), for inactives: at the highest dose activity change, negative = inhibition, actives largely listed as inhibitors | 76,000 compounds, 1.6% hits; calls by dose curve; further: on the % scale 0 is the no-effect control and ±100 the full control effect; nearly all actives have a fitted effect of over 60% in size
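HEK293 cells stably expressing human Npr1 and cGMP GloSensor pGS-40F, loaded 2 h with 2% GloSensor reagent, given compound 30 min at room temperature. Luminescence read before and 20 min after 0.1 nM hNppA.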
GPT2 inh: blocks human glutamate pyruvate transaminase 2; Potency, µM (doses to about 57.7 µM), for inactives: at the top dose activity change, negative = inhibition, most hits filed as inhibitors; 100,000 compounds, 0.25% hits; AID 1671188; Recombinant GPT2, coupled pyruvate oxidase/HRP Amplex Red fluorescence; Q8TD30; further: on the % scale 0 is the no-effect control and ±100 the full control effect; nearly all actives have a fitted effect of over 60% in size
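Recombinant GPT2 (10ng/uL) with 250uM a-KG and 2mM L-alanine, 30 min at room temperature, in HEPES pH 7.5 buffer. Pyruvate detected by pyruvate oxidase/HRP/Amplex Red fluorescence after 30 min in the dark; AOA (50uM) as positive control.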
NIH3T3 tox: NIH 3T3 cell cytotoxicity. NIH 3T3 viability, CellTiter-Glo ATP luminescence, 48-72 h. Potency, µM (series often up to 96.7 µM), inactives show at the highest dose activity change, negative = cytotoxicity, most hits filed as inhibitors. 94,000 compounds, 4.3% hits. AID 1345082; further: on the % scale 0 is the no-effect control and ±100 the full control effect; nearly all actives have a fitted effect of over 55% in size
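First NIH 3T3 cells are plated at 400 cells/well; next compound is pinned in; then plates incubate 48 or 72 hr at 37 °C; finally CellTiter-Glo is added and luminescence read after 10 min.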
HEK cytotox: kills HEK 293 cells. 94,000 compounds, 6.6% hits. HEK 293 viability, ATP luminescence (CellTiter-Glo), 48-72 h. Potency, µM (top dose mostly 115 µM), without a hit: at the top dose activity change, negative = cytotoxicity, hits mostly inhibitors. AID 1345083; further: on the % scale 0 is the no-effect control and ±100 the full control effect; nearly all actives have a fitted effect of over 60% in size
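HEK 293 seeded at 250 cells/well receive compound via pintool. After 48 or 72 hr at 37 degree Celsius, 5% CO2 and 95% humidity, CellTiter-Glo is dispensed and luminescence read following 10 min at room temperature.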
Luciferase inh: Photinus pyralis luciferase inhibition; Potency, µM (top dose mostly 115 µM), hits mostly inhibitors; P08659; 76,000 compounds, 2.5% hits; purified P. pyralis luciferase, luminescence, biochemical; further: on the % scale 0 is the no-effect control and ±100 the full control effect; nearly all actives have a fitted effect of over 65% in size
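Inhibitors were tested against purified firefly luciferase in a biochemical, low-substrate format (both substrates at 10uM) and luminescence measured with a CCD imager.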
Npr1 antag conf: confirmation of human Npr1 natriuretic peptide receptor antagonists; shares compounds with NPR1 antag; HEK293 hNpr1 cGMP GloSensor luminescence, ANP-stimulated; Potency, µM (doses to about 57.6 µM), for the others: at the highest dose activity change, negative = inhibition, usual class: inhibitors; 1,400 compounds, 76% hits; calls by dose curve; further: nearly all actives have a fitted effect of over 70% in size
NPR2 antag: selectivity test of Npr1 antagonists against human Npr2. shares compounds with NPR1 antag. HEK293 hNpr2 GloSensor cGMP luminescence, CNP-stimulated. Potency, µM (top dose mostly 57.6 µM), without a hit: top-dose activity change, negative = inhibition, usual class: inhibitors. 1,400 compounds, 67% hits; calls by dose curve; further: nearly all actives have a fitted effect of over 70% in size
Target sequence (P20594 whole entry, looked up): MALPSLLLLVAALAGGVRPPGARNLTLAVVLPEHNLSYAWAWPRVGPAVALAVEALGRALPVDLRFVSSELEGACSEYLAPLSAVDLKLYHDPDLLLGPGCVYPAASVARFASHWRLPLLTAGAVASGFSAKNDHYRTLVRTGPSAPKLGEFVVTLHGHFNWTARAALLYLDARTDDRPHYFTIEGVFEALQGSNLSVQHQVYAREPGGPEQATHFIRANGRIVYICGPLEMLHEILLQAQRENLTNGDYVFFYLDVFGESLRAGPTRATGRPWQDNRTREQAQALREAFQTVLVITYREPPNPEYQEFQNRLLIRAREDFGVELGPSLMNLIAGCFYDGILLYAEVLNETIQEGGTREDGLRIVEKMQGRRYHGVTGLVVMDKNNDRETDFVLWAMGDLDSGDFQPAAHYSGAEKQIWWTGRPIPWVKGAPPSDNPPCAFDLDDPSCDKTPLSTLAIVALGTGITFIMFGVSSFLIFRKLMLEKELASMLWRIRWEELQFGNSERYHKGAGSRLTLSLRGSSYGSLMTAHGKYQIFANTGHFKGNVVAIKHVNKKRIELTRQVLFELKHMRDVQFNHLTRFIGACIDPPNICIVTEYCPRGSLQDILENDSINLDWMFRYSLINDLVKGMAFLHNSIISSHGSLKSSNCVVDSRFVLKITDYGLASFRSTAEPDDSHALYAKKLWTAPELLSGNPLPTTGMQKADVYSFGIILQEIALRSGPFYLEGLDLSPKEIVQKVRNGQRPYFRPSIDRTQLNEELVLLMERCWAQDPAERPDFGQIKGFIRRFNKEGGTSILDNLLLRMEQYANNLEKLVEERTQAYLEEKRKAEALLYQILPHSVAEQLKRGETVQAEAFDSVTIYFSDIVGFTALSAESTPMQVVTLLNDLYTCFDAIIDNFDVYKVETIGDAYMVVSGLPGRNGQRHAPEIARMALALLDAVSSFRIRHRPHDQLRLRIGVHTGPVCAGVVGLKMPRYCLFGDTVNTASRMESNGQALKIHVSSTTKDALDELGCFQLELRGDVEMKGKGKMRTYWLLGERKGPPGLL
FLuc inh counter: inhibits firefly luciferase, false Npr1 antagonist flag. Potency, µM (top dose mostly 57.6 µM), for inactives: at the top dose activity change, negative = inhibition, actives largely listed as inhibitors. 1,400 compounds, 0.7% hits. AID 1347047. purified FLuc enzyme, luminescence, Km substrate. shares compounds with NPR1 antag; further: 0% is about no effect
GloSensor ctrl: control cell line activity, Npr1 antagonist counter-screen. AID 1347051. Potency, µM (titrated, usually from 57.6 µM), inactives show top-dose activity change, negative = inhibition, actives largely listed as inhibitors. HEK293 GloSensor cGMP, SNP-stimulated, luminescence. 1,400 compounds, 69% hits. shares compounds with NPR1 antag; calls by dose curve; further: on the % scale 0 is the no-effect control and ±100 the full control effect; nearly all actives have a fitted effect of over 70% in size
* marks the source's active call; other numbers are inactive results; i = inactive; ? = inconclusive; · = no result given; [ ] = another dose, or the depositor's remark. In the library only some 10% were active in any assay of this set; here they are far more common. Unless noted, the call rests on the fitted dose curve; in most records, active means well fitted curve in the direction sought with a large enough effect; inconclusive means small, poorly fitted or top-dose-only effect, or another doubt; inactive means no such curve, though single readings can be large; an effect the other way counts as inactive or inconclusive. Potency means the concentration at half of the fitted maximal effect.

SMILES | NPR1 antag | GPT2 inh | NIH3T3 tox | HEK cytotox | Luciferase inh | Npr1 antag conf | NPR2 antag | FLuc inh counter | GloSensor ctrl
O=C(NCc1ccccc1)c1ccc2c(c1)OCCN(c1ccccc1)C2 | ? | -2.1%[88.5 µM] | ? | ? | i | ? | ? | -1.2%[86.2 µM] | ?
Cc1ccc(NC(=O)Cn2ccn3nc4c(c3c2=O)CCCCC4)c(C)c1 | -2.1% | 3.9% | -26.4% | -15.1% | ? | · | · | · | ·
CC(c1cccs1)N(C)Cc1ccc(N(C)C)cc1 (stereo not drawn) | -3.7%[70.6 µM] | i | -13.4%[138 µM] | -14.3%[172 µM] | i | · | · | · | ·
COc1ccc(C(=O)Nc2ccc(-c3noc([C@@H]4CCCN4CCCc4ccccc4)n3)cn2)cc1 | 12.6µM* | 1.1% | ? | 15.8µM* | i | 17.2µM* | 19.3µM* | -24.1% | 13.7µM*
CCOCCNC(=O)c1cc(-c2cccc(C(F)(F)F)c2)c2cccn2n1 | · | i | ? | ? | · | · | · | · | ·
O=C1c2cc(N3CCOCC3)nc(-c3cccc(F)c3)c2CN1Cc1ccccc1 | ? | -12.8%[88.5 µM] | ? | ? | i | 28µM* | ? | -0.6%[86.2 µM] | ?
COc1cccc(C(=O)N2CCCC3(CN[S+](=O)([O-])c4cnccc4N3)C2)c1 (stereo not drawn) | · | · | -14.0% | 4.2% | · | · | · | · | ·
CN(Cc1ccncc1)Cc1ccc(-c2ccccc2)cc1 | ? | -19.3%[88.5 µM] | ? | 70.8µM* | i | 22.2µM* | 28µM* | -3.2%[86.2 µM] | 17.7µM*
CCOC(=O)c1cn(C2CN(C(=O)Cc3ccccc3F)C2)nn1 | 3.4% | i | i | 5.4% | i | · | · | · | ·
CN(Cc1nccn1C)Cc1cnc(S(=O)(=O)CC2CC2)n1CC1CCCCC1 | -7.3% | ? | -5.7% | ? | i | · | · | · | ·
CC1CCCN1c1ncnc2c1CN(c1ccc(Cl)cc1)C(=O)CN2C (stereo not drawn) | -16.6% | i | -16.9% | -11.7% | i | · | · | · | ·
O=C(Nc1ccc(F)cc1)c1ccc2c(c1)OCCN(c1ccccc1)C2 | 31.6µM* | ? | ? | 56.2µM* | i | 39.6µM* | 39.6µM* | -13.9%[86.2 µM] | 39.6µM*
Cc1ccc(NC(=O)Cn2cccc2-c2nc(-c3ccc4c(c3)OCO4)no2)c(Cl)c1 | -24.2% | i | i | -1.9% | i | · | · | · | ·
Cc1cccc2c1nc1n2[C@@H](CNS(=O)(=O)Cc2ccccc2)COC1 | 35.5µM* | -3.2%[88.5 µM] | ? | ? | i | 28µM* | 28µM* | -0.4%[86.2 µM] | 28µM*
COc1ccc(C(=O)N2CCCN(c3cc(-c4ccc(Cl)cc4)[nH]n3)CC2)c(C)c1 | 3.55µM* | -24.8% | ? | 50.1µM* | i | 9.68µM* | 10.9µM* | 0.2% | 9.68µM*
COc1ccc2nc3n(c2c1)[C@@H](CNCc1ccc(C(F)(F)F)cc1)COC3 | 35.5µM* | ? | ? | ? | i | 31.4µM* | 35.3µM* | -1.6%[86.2 µM] | 28µM*
O=c1[nH]c(N2CCOCC2)nc2c1CCN(Cc1ccccc1Cl)CC2 | 7.7% | i | -6.9% | -2.5% | i | · | · | · | ·
COCCN1C(=O)CCc2cc(NC(=O)COC)ccc21 | 1.3% | i | 0.0% | 5.8% | i | · | · | · | ·
Cc1nn(C)c(C)c1CCC(=O)N1CCC(Cc2noc(-c3ccc(F)cc3)n2)C1 (stereo not drawn) | 15.8µM* | 2.8% | ? | ? | i | 27.3µM* | ? | 1.8% | 34.3µM*
Cn1cc(CC(=O)N2CCCc3ncc(C(=O)N4CCC(c5ccccc5)CC4)cc32)c2ccccc21 | 15.8µM* | -2.1% | ? | 39.8µM* | i | 21.7µM* | 21.7µM* | 6.2% | 19.3µM*
CC(=O)c1c(C)nn(CC(=O)N2CCn3nc(Cc4ccccc4)cc3C2)c1C | 11.2µM* | 0.9%[11.5 µM] | -33.7% | ? | i | 21.7µM* | 19.3µM* | -0.9% | 13.7µM*
O=C1Nc2ccccc2CC12CCCN2Cc1ccc(F)cc1 (stereo not drawn) | · | 2.1% | -9.8% | -15.0% | · | · | · | · | ·
N#Cc1ccc(CN2CCC3(CC2)CC(c2cccc(C(F)(F)F)c2)=NO3)cc1 | 8.91µM* | 2.1% | 28.2µM* | 31.6µM* | i | ? | ? | 2.0%[86.2 µM] | ?
CC(C)C1=NOC2(CCN(Cc3ccc(C(F)(F)F)cc3)CC2)C1 | 11.2µM* | -7.8%[88.5 µM] | ? | ? | i | 25µM* | 31.4µM* | 1.4%[86.2 µM] | 19.8µM*
Cc1cccc2c1nc1n2[C@@H](CNS(=O)(=O)c2ccc(F)cc2)COC1 | ? | -4.4%[88.5 µM] | ? | ? | i | · | · | · | ·
SMILES | NPR1 antag | GPT2 inh | NIH3T3 tox | HEK cytotox | Luciferase inh | Npr1 antag conf | NPR2 antag | FLuc inh counter | GloSensor ctrl
COc1cccc(Nc2cnc3ccc(N4CCOCC4)nn23)c1 | -2.0%[70.6 µM] | ? | ? | -25.3%[172 µM] | i | · | · | · | ·
Cn1nc(-c2ccncc2)cc1NC(=O)c1ccccc1 | · | i | ? | ? | · | · | · | · | ·
COc1cc(CN2CCC(C)(c3noc(C4CCOCC4)n3)CC2)cc(OC)c1 | ? | ? | -7.6% | -3.7% | i | ? | ? | -0.2% | 3.2%
CCN1Cc2cc(OC)ccc2N(C(C)=O)CCC1=O | · | · | ? | -9.8% | · | · | · | · | ·
O=[S+]([O-])(Nc1ccccc1)c1ccc2c(c1)OCCN(Cc1ccncc1)C2 | ? | -5.3%[88.5 µM] | ? | ? | i | 39.6µM* | 35.3µM* | -1.6%[86.2 µM] | 31.4µM*
COc1cccc(-c2cn3c(n2)N(C(=O)c2ccoc2)CCC3)c1 | -1.8% | -1.7% | i | ? | i | · | · | · | ·
CCc1ccc(C(=O)N2CCC(Cc3nc(C(C)C)no3)CC2)cc1 | 15.8µM* | i | ? | ? | i | 27.3µM* | ? | 2.4% | 24.3µM*
CCCCOc1ccc(C(=O)N2CCC[C@H]2c2nc(-c3ccc(OC)cc3)no2)cc1 | ? | i | ? | 25.1µM* | i | ? | -25.6% | -15.9% | ?
